Measured potencies and affinities stand elsewhere.

In experiment [1] the test system is Klebsiella pneumoniae. As to conditions: Concentration 32 ug.mL-1;; ASSAY_TEST Inhibition of Bacterial Growth; detection method Absorption (OD600); MEDIA CAMHB; plate type 384well; NBS; CORNING #3640; time 18 hr.
The subject of experiment [2] is Candida albicans. As to conditions: Concentration 32 ug.mL-1; ASSAY_TEST Inhibition of Fungal Growth; detection method Absorption (OD530).
For experiment [3], the system named is Cryptococcus neoformans. As to conditions: Concentration 32 ug.mL-1; ASSAY_TEST Inhibition of Fungal Growth; detection method Resazurin; Absorption (OD600-OD570); plate type 384well; NBS; CORNING #3640. Background: Alamar Blue is a resazurin reagent that responds to reducing activity.

In general, Inhibition refers to the change of the read-out against control, counted positive when it falls. Take `COc1ccc(NC(=O)c2ccc3nn(CC(=O)Nc4ccc(C(C)C)cc4)c(=O)n3c2)cc1`: the Inhibition is 5.27% in experiment [1], 10.58% in experiment [2] and -13.36% in experiment [3].

With `CCCCc1ccc(NC(=O)Cn2nc3c(Sc4ccccc4CC)nccn3c2=O)cc1`, the Inhibition in experiment [1] is listed as -8.8%; in experiment [2] it was 24.82%; in experiment [3], -8.24%.

With `Cc1ccc(Cn2c(=O)c3ccccc3n3c(=O)n(CC(=O)Nc4ccc5c(c4)OCCO5)nc23)cc1`, the values for the Inhibition in experiment [1], in experiment [2] and in experiment [3] were 10.7%, 0.1% and -21.97%, respectively.

As for `Cc1ccc(NC(=O)Cn2nc3ccc(SC4CCCCC4)nn3c2=O)c(Cl)c1`, the Inhibition was 12.19% in experiment [1], 5.14% in experiment [2] and -13.64% in experiment [3].

As to `O=C(Cn1nc2nc(Nc3ccc(F)cc3)ccn2c1=O)N1CCCc2ccccc21`, the figures for the Inhibition in experiment [1], in experiment [2] and in experiment [3] were 14.82%, 2.56% and -7.45%, respectively.

As to `Cc1ccc(-n2ccn3c(SCC(=O)N4CCN(c5ccc(F)cc5)CC4)nnc3c2=O)cc1C`, the figures for the Inhibition in experiment [1], in experiment [2] and in experiment [3] were 1.76%, 0.36% and -5.04%, respectively.

With `Cc1ccc(Cl)cc1NC(=O)CSc1nc2ccccc2n2c(C)nnc12`, the Inhibition in experiment [1] is 2.82%; in experiment [2], 5.91%; in experiment [3] it was -21.14%.

On to `Cc1nnc2c(SCC(=O)Nc3ccc(Br)cc3F)nc3ccccc3n12`, for which the Inhibition is on record as 10.56% in experiment [1], 0.1% in experiment [2] and -6.82% in experiment [3].

With `CCc1nnc2ccc(S(=O)(=O)N(Cc3cccc(F)c3)c3ccc(OC)cc3)cn12`, the figures for the Inhibition in experiment [1], in experiment [2] and in experiment [3] were -6.85%, 1.92% and -10.67%, respectively.

For `CCc1nnc2c(S(=O)(=O)N(Cc3cc(F)cc(F)c3)c3ccccc3)cccn12`, the figures for the Inhibition in experiment [1], in experiment [2] and in experiment [3] were 9.94%, 6.55% and -7.12%, respectively.

For `Cc1ccc(NC(=O)Cn2nc3c(N4CCOCC4)nccn3c2=O)cc1Cl`, the Inhibition is listed as 6.31% in experiment [1], 3.12% in experiment [2] and -5.46% in experiment [3].

With `Cc1ccc(C)c(Cn2nc3c(=O)n(-c4ccc(C)c(C)c4)ccn3c2=O)c1`, the values for the Inhibition in experiment [1], in experiment [2] and in experiment [3] were 6.6%, 1.95% and -10.52%, respectively.

Take `COc1ccccc1-n1ccn2c(SCc3cccc(Cl)c3)nnc2c1=O`: the Inhibition was 1.3% in experiment [1], 1.65% in experiment [2] and -7.59% in experiment [3].

With `Cc1ccc(NC(=O)Cn2nc3c(N4CCOCC4)nc4ccccc4n3c2=O)cc1C`, the Inhibition in experiment [1] is 11.25%; in experiment [2], -0.6%; in experiment [3], -25.03%.

For the compound `Cc1cccc(Sc2nc3ccccc3n3c(=O)n(CC(=O)Nc4c(C)cc(C)cc4C)nc23)c1`, the results for the Inhibition in experiment [1], in experiment [2] and in experiment [3] were 10.9%, 0.56% and -23.88%, respectively.

With `O=S(=O)(c1ccc2nncn2c1)N(Cc1ccccc1F)c1cccc(F)c1`, the Inhibition is recorded as -5.56% in experiment [1], 2.89% in experiment [2] and -8.33% in experiment [3].

Consider `Cc1ccc(-c2cc3c4nn(CC(=O)NC5CCCC5)c(=O)n4ccn3n2)cc1C`, for which the Inhibition is listed as 3.15% in experiment [1], 6.8% in experiment [2] and -13.73% in experiment [3].

For `COc1cccc(-n2ccn3c(SCc4ccc(C)cc4)nnc3c2=O)c1`, the Inhibition in experiment [1] is 12.94%; in experiment [2], 3.44%; in experiment [3], -15.83%.

As for `Cc1ccc(Cn2nc3c(=O)n(-c4cccc(F)c4)ccn3c2=O)cc1`, the Inhibition is recorded as 1.12% in experiment [1], 5.68% in experiment [2] and -10.74% in experiment [3].

Consider `Cc1ccc(CN(c2cccc(F)c2)S(=O)(=O)c2ccc3nnc(C)n3c2)cc1`, for which the Inhibition in experiment [1] is -4.46%; in experiment [2] it was 1.78%; in experiment [3] it was -8.87%.

Take `O=C(Cn1nc2c(SCc3ccccc3)nccn2c1=O)NCc1ccc(Cl)cc1`: the results for the Inhibition in experiment [1], in experiment [2] and in experiment [3] were -3.05%, 1.33% and -17.24%, respectively.

As for `CC(C)(C)Sc1ccc2nn(CC(=O)Nc3ccccc3Cl)c(=O)n2n1`, the Inhibition is on record as 9.71% in experiment [1], 5.29% in experiment [2] and -25.66% in experiment [3].

`CCc1ccccc1Sc1nccn2c(=O)n(CC(=O)N3CCN(c4ccc(F)cc4)CC3)nc12`: the Inhibition in experiment [1] is recorded as 3.21%; in experiment [2] it was 4.71%; in experiment [3], -7.3%.

As for `O=c1c2sccc2n2c(=O)n(Cc3cccc(Cl)c3)nc2n1Cc1cccs1`, the Inhibition in experiment [1] is 3.75%; in experiment [2] it was 61.44%; in experiment [3] it was -14.34%.

Consider `O=C(Cn1nc2n(Cc3ccccc3)c(=O)c3ccccc3n2c1=O)Nc1ccc2c(c1)OCO2`, for which the figures for the Inhibition in experiment [1], in experiment [2] and in experiment [3] were 2.83%, 0.36% and -11.06%, respectively.

On to `Cc1ccc(Oc2nc3ccccc3n3c(=O)n(CC(=O)Nc4ccccc4C(F)(F)F)nc23)cc1`, for which the Inhibition in experiment [1] is 13.52%; in experiment [2], 1.1%; in experiment [3], -22.18%.

For the compound `CC(C)(C)Sc1ccc2nn(CC(=O)NCc3ccc(Cl)cc3)c(=O)n2n1`, the figures for the Inhibition in experiment [1], in experiment [2] and in experiment [3] were 10.39%, 0.88% and -9.66%, respectively.

For the compound `COc1ccc(-c2cc3c4nnc(CCC(=O)NCc5cccs5)n4ccn3n2)cc1`, the Inhibition in experiment [1] is recorded as 6.72%; in experiment [2], -0.32%; in experiment [3], -11.02%.

On to `CCOc1ccc(-n2ccn3c(SC(C)C(=O)Nc4cc(OC)cc(OC)c4)nnc3c2=O)cc1` (stereo not drawn), for which the Inhibition in experiment [1] is 7.45%; in experiment [2], 1.5%; in experiment [3], -3.58%.

In the case of `Cc1ccc(NC(=O)Cn2c(=O)c3nnc(C)n3c3ccccc32)cc1C`, the Inhibition was 6.79% in experiment [1], 0.69% in experiment [2] and -4.45% in experiment [3].

For `COCCCNC(=O)CSc1nnc2c(=O)n(Cc3ccccc3F)ccn12`, the values for the Inhibition in experiment [1], in experiment [2] and in experiment [3] were 15.39%, 4.29% and -16.33%, respectively.
